Inhibition data for 40 compounds are collected here from PubChem BioAssay.

Assay [1] can be described thus: StAR promoter reporter inhibitors, counter-screen for LRH-1 inverse agonist project, cell-based, luminescence, high throughput (AID 651611; in the data active = inhibition above about 28%). As to conditions: StAR promoter luciferase reporter counterscreen, at 3.6 µM, stronger effect = higher value.
The target of assay [2] is Nuclear receptor subfamily 5 group A member 2 (Homo sapiens) (UniProt O00482). The assay can be described thus: NR5A2 activity suppression in reporter cells – cell-based, luminescence, confirmation (AID 651613; in the data active = inhibition above about 42%;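 also: HEK293T cells co-transfected with LRH-1 and StAR promoter luciferase reporter; 0% = vehicle wells and 100% = parental cells lacking receptor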). As to conditions: cell-based LRH-1 luciferase reporter, inverse agonism; at 3.6 µM; stronger effect = higher value. For orientation: Reporter assays use an easily measured gene product as a stand-in for the process of interest.
Chain of Nuclear receptor subfamily 5 group A member 2 (Homo sapiens) (O00482 whole entry, looked up): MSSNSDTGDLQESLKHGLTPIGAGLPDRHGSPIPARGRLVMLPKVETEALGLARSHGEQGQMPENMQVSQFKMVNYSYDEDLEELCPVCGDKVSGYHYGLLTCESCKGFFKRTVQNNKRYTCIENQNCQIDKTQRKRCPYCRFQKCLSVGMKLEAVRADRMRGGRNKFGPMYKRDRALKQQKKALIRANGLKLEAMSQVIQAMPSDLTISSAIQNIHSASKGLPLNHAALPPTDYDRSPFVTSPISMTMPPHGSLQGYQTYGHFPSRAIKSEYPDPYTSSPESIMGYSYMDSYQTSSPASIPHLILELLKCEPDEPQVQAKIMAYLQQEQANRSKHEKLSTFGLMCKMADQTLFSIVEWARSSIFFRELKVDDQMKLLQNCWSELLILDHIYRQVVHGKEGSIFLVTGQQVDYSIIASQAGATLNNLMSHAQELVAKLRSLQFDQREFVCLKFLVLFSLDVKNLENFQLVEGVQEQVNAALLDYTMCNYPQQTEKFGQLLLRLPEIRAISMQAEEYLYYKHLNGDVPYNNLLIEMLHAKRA

The target in assay [3] is Steroidogenic factor 1 (Homo sapiens) (UniProt Q13285). The assay can be described thus: inverse agonism at SF1 nuclear receptor – cell-based, luminescence, high throughput, counter-screen for LRH-1 inverse agonist project (AID 651614; in the data active = inhibition above about 44%;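 also: cells cotransfected with StAR promoter reporter and SF1 expression vector; 0% = vehicle on cells with receptor and 100% = vehicle on cells lacking receptor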). As to conditions: cell-based SF1 luciferase reporter, at 3.6 µM, stronger effect = higher value. For orientation: Counterscreens check selectivity or assay interference.
Chain of Steroidogenic factor 1 (Homo sapiens) (Q13285 whole entry, looked up): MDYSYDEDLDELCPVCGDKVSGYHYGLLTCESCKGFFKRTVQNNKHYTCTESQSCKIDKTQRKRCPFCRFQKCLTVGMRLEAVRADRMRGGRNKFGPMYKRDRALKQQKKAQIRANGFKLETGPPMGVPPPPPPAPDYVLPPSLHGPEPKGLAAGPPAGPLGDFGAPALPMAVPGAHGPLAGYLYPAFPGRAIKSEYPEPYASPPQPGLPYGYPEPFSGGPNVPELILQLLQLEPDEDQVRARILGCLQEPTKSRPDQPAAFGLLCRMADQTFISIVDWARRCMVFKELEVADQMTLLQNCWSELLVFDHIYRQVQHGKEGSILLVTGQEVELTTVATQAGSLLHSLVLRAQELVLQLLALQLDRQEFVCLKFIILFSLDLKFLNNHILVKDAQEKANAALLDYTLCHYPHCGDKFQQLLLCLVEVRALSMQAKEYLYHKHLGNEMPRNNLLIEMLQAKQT

A short description of assay [4]: compounds suppressing VP16-driven luciferase signal – cell-based, luminescence, high throughput, counter-screen for LRH-1 inverse agonist project (AID 651615). As to conditions: Gal4-VP16 luciferase reporter cells, at 3.6 µM, stronger effect = higher value.

Values without a mark were called inactive. Activity calls are given as the source filed them. Rule as the data show it, unless noted: active = inhibition above about 33%; inactive = the rest.

For `Cc1cccc(C(=O)N[C@H](C(=O)Nc2ncc(C)s2)C(C)C)c1`, the inhibition (usually the relative decrease from the control value, in per cent) in assay [1] was 35.8% (active); in assay [2], 58.7% (active); in assay [3], 39.8%; in assay [4], 8.22%.
For `O=C(Nc1ccc2c(c1)CCCN2C(=O)c1ccco1)c1cc([N+](=O)[O-])ccc1Cl` the same measures were 51.9% (active), 39.3%, 59.1% (active) and 33.9% (active).
The corresponding values for `COc1ccc(NC(=O)CSC2=NCCN2)cc1` are -2.78%, 31.3%, 15.1% and -3.5%.
For `CC1(C(=O)NCc2ccco2)Cc2c(-c3ccccc3)ccnc2O1` (stereo not given) the same measures were 42% (active), 36.3%, 59% (active) and 26.6%.
`COc1cccc2sc(N3CCN(C(=O)c4ccc([N+](=O)[O-])o4)CC3)nc12`: the inhibition is 25.2% in assay [1], 69.2% (active) in assay [2], 70.4% (active) in assay [3] and -23.4% in assay [4].
`O=C1c2ccccc2-n2c1nc1ccccc1c2=O`: the inhibition in assay [1] was 41.1% (active); in assay [2], 66.7% (active); in assay [3], 57.8% (active); in assay [4], 51% (active).
The corresponding values for `NC(=S)N/N=C/c1ccc(-c2ccc([N+](=O)[O-])cc2)o1` are -7.04%, 52.5% (active), 44.5% (active) and 13.5%.
As for `O=C(C[C@H]1CC[C@@H]2[C@H](COC[C@H](O)CN2Cc2cccc(C(F)(F)F)c2)O1)NCCc1ccccc1`, the inhibition in assay [1] was 2.1%; in assay [2] it was 8.97%; in assay [3], 15.7%; in assay [4], 1.55%.
Turning to `CCOc1ccc(NC(=O)COC(=O)c2cc([N+](=O)[O-])ccc2N2CCOCC2)cc1`, the inhibition in assay [1] is 6.26%; in assay [2], 55.9% (active); in assay [3], 50.6% (active); in assay [4] it was -1%.
The corresponding values for `O=C(N/N=C/c1ccc([N+](=O)[O-])s1)c1ccccc1Br` are 40.1% (active), 57.5% (active), 65.3% (active) and 14%.
For `O=[N+]([O-])c1cnccc1Nc1ccc(F)cc1` the same measures were 13.2%, 66.8% (active), 55.2% (active) and 9.14%.
The corresponding values for `COc1ccc(CC(NC(C)=O)C(=O)NC2CCN(c3nnnn3-c3ccccc3)CC2)cc1` (stereo not given) are 10.5%, 45.1% (active), 43.8% (active) and 2.12%.
On to `C/C(=N\Nc1nc2ccccc2[nH]1)c1ccccn1`, for which the inhibition is 71.4% (active) in assay [1], 83.1% (active) in assay [2], 73.9% (active) in assay [3] and 2.13% in assay [4].
The corresponding values for `COc1ccc(-c2cnc3c(NC=O)cc(-c4ccc(S(C)(=O)=O)cc4)cn23)cc1OC` are -4.42%, 63% (active), 58.1% (active) and 30.2%.
For `Cc1cccc(-n2ncc3c2CCCC3NC(=O)C2(C(N)=O)CC2)c1C` (stereo not given) the same measures were 16.4%, 55% (active), 48.4% (active) and 50% (active).
For `Cc1onc(-c2ccccc2Cl)c1-c1nc(-c2ccccn2)no1` the same measures were 17.1%, 67.3% (active), 52.7% (active) and 7.63%.
As for `COc1ccc(/C=C/C(=O)c2cc(F)ccc2OC(=O)c2ccccc2C)cc1OC`, the inhibition in assay [1] is 52.9% (active); in assay [2], 41.1%; in assay [3] it was 44.9% (active); in assay [4], 40.4% (active).
For `COc1ccc(OC)c(CCNC(=O)Cn2nc(C)c3c(C)n(-c4ccc(C)cc4)nc3c2=O)c1` the same measures were 38.8% (active), 68% (active), 63.8% (active) and 52% (active).
The corresponding values for `OC(c1ccc2ccccc2n1)c1c(Cl)cccc1Cl` (stereo not given) are 12.8%, 42.7% (active), 41.4% and 17.8%.
The corresponding values for `CCN(CC)S(=O)(=O)c1ccc(N2CCOCC2)c(NC(=O)c2[nH]c(C)c(C(C)=O)c2C)c1` are 61.6% (active), 51.5% (active), 25.8% and -200%.
Turning to `Clc1ccccc1-c1nc(N/N=C/c2cccnc2)c2ccccc2n1`, the inhibition in assay [1] is 6.03%; in assay [2], 52.3% (active); in assay [3], 53.3% (active); in assay [4], -7.84%.
The corresponding values for `COc1ccc(-c2cc3ccccc3oc2=O)cc1NC(=O)c1ccc([N+](=O)[O-])o1` are -51.4%, 16%, 22.5% and -68.2%.
For `CN(C)c1nnnn1-c1cccc(Oc2ncc(C(F)(F)F)cc2Cl)c1` the same measures were 8.18%, 38.6%, 38.3% and -5.85%.
The corresponding values for `CCOc1cc(/C=C2/C(=N)N3OC(C)=CC3=NC2=O)ccc1OCCOc1ccccc1` are 5.5%, 46% (active), 32.2% and -12.2%.
Consider `COc1ccc(-c2oc(=O)c3cc(OC)c(OC)cc3c2C#CCCO)cc1`, for which the inhibition in assay [1] was 33.4% (active); in assay [2] it was 28.7%; in assay [3], 29.1%; in assay [4], -1.67%.
For `CCN(Cc1ccccc1)c1ccc(/C=N/NC(=O)c2cccc(S(=O)(=O)N3CCOCC3)c2)cc1` the same measures were 24.6%, 66.8% (active), 62.3% (active) and 28%.
Consider `CCN1C(=O)c2cccc3c(NC(=O)c4cccc(N5C(=O)CCC5=O)c4)ccc1c23`, for which the inhibition in assay [1] is 21.9%; in assay [2], 51.3% (active); in assay [3], 50.1% (active); in assay [4], -48.1%.
The corresponding values for `CCCCCc1ccc(OCCCC[n+]2ccc(C)cc2)c(CCCCC)c1` are 21.4%, 42.3% (active), 45.7% (active) and 45.6% (active).
The corresponding values for `O=C(Cn1ncc2c([nH]c3ccccc32)c1=O)Nc1ccc(CN2CCCCC2)cc1` are 5.26%, 60.9% (active), 62.4% (active) and -4.27%.
With `Cc1cc(SC#N)cc(C)c1NC(=O)CCl`, the inhibition in assay [1] is 27.4%; in assay [2], 52.8% (active); in assay [3], 50.9% (active); in assay [4] it was -31.6%.
As to `O=C(Nc1cccc2ccccc12)c1ccc([N+](=O)[O-])o1`, the inhibition in assay [1] is 27.4%; in assay [2] it was 68.5% (active); in assay [3], 70.8% (active); in assay [4] it was -3.59%.
For `c1ccc(-c2nc(N3CCCCCC3)c3ccccc3n2)nc1` the same measures were 24.7%, 63.5% (active), 74.8% (active) and 39.3% (active).
Consider `Cc1cc(OCC(=O)Nc2cccnc2)c2c(C)c(C)c(=O)oc2c1`, for which the inhibition was 10.8% in assay [1], 63.2% (active) in assay [2], 52.8% (active) in assay [3] and -34.7% in assay [4].
As to `COc1ccccc1Nc1nc(NCCCCO)nc(N2CCCC2)n1`, the inhibition in assay [1] was 10.5%; in assay [2], 30.2%; in assay [3] it was 38.3%; in assay [4], 5.34%.
For `Cc1c(NC(=S)NC(=O)c2ccc(Cl)cc2)c(=O)n(-c2ccccc2)n1C` the same measures were 11.3%, 51.5% (active), 33.4% and -1.07%.
As for `O=C(Cn1cnc2c(nnn2-c2ccccc2)c1=O)NCCc1ccccc1`, the inhibition is 13.4% in assay [1], 50.9% (active) in assay [2], 51% (active) in assay [3] and -7.88% in assay [4].
The corresponding values for `CCOc1ccc(NC(=O)CSc2nnc(C(C)C)n2CC)cc1` are 0.92%, 49.3% (active), 50.3% (active) and -3.19%.
Take `Cc1ccccc1Nc1nc(Cl)c(C=O)s1`: the inhibition in assay [1] was 2.17%; in assay [2], 50.5% (active); in assay [3], 41.7%; in assay [4], -5.11%.
For `CC(C)CNC(=O)COC(=O)c1c2c(nc3ccccc13)/C(=C/c1cccs1)CC2`, the inhibition in assay [1] was -15.9%; in assay [2] it was 4.19%; in assay [3] it was -12.8%; in assay [4], -8.73%.
The corresponding values for `OCC1OC(n2cnc3c(/C=C(\O)c4ccccc4)ncnc32)C(O)C1O` (stereo not given) are -32.8%, -13.9%, -0.35% and -27.3%.
